Screens from PubChem BioAssay.
TDP1 cell noCPT – qHTS for Inhibitors of human tyrosyl-DNA phosphodiesterase 1 (TDP1): qHTS in cells in absence of CPT. DT40 Tdp1-/- hTDP1 cells, no CPT, ATP luminescence, 48 h. Potency, µM (series often up to 46.2 µM), for inactives: at the highest dose activity change, negative = growth inhibition, actives largely listed as inhibitors. 15% of 420,000 active. AID 686978, 2013; also: potency is read from the fitted curve at half-maximal effect; nearly all actives have a fitted effect of over 55% in size
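Chicken DT40 Tdp1-/- cells complemented with human TDP1, screened without camptothecin (DMSO vehicle only), 400 cells/well. Compounds pin-transferred, cells incubated at 37 °C for at least 48 hr. Growth read as ATP-dependent luminescence (CellTiter-Glo, 30 min at RT).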
HT1080NT lethal – kills 2HG-producing HT-1080-NT fibrosarcoma cells; 1.6% of 360,000 active; Potency, µM (titrated, usually from 46.1 µM), for inactives: at the top dose activity, negative = less viability, most hits filed as cytotoxic; HT-1080-NT fibrosarcoma viability, CellTiter-Glo ATP luminescence, 48 h;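 also: NT is the 2HG producing partner of a matched IDH1 knockdown line; potency is read from the fitted curve at half-maximal effect; 0% = DMSO-treated cells and -100% = media-only wells without cells; nearly all actives have a fitted effect of over 55% in size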
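Compounds were tested in concentration-response format on HT-1080-NT cells for 48 hours at 37 degrees C. Cell viability came from CellTiter-Glo luminescence; curves were classified by r2, response magnitude and activity.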
HT1080 IDH1KD tx – toxicity to HT-1080 IDH1 knockdown cells (counter line); Potency, µM (titrated, usually from 46.1 µM), inactives show at the highest dose activity, negative = toxicity, hits mostly cytotoxic; AID 686971; HT-1080 IDH1 knockdown viability, ATP luminescence, 48 h; 2% of 360,000 active;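 also: potency is read from the fitted curve at half-maximal effect; 0% = DMSO wells and -100% = cell-free medium wells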
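Luminescent ATP read-out (CellTiter-Glo, 10 min at room temperature) after 48 h compound exposure at 37 °C gave viability of IDH1-knockdown HT-1080 cells. Activity was normalised to DMSO and cell-free wells, then fitted as concentration-response curves.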
TDP1 cell CPT – DT40-hTDP1 cell growth loss with CPT; AID 686979; 12% of 420,000 active; chicken DT40 Tdp1-/-;hTDP1 cells + 20 nM CPT, ATP luminescence, 48 h; Potency, µM (highest dose often 46.2 µM), without a hit: top-dose activity change, negative = growth inhibition, hits mostly inhibitors; also: potency is read from the fitted curve at half-maximal effect; nearly all actives have a fitted effect of over 55% in size
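Cell growth measured by CellTiter-Glo luminescence after a minimum 48 h, 37 C compound exposure with 20 nM CPT in Tdp1-knockout DT40 cells stably expressing hTDP1, seeded 400/well; qHTS titration format.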
IL-1B inflam inh – inflammasome signaling inhibition, IL-1 beta readout; THP-1 LPS/ATP IL-1B secretion, AlphaLISA, 16 h; active compounds read low; activity change, % at 57.5 µM; 4.7% of 360,000 active; in the data active = activity change below about -50%; inconclusive = mostly about -30% to -49%
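THP-1 cells pretreated 1 hr with compounds (up to 57.5 uM final), then stimulated with LPS (250 ng/mL final) plus ATP (1.25 mM final); secreted IL-1B measured by AlphaLISA after 16 hr, decreased signal indicating inhibition.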
Numbers without * were called inactive; ? = inconclusive; nt = not tested or not shown; ! = a repeat was not active; [ ] = remark or other dose. Compounds with a hit are over-represented: about 19% of the library has one in this group of screens. Unless noted, calls follow the shape of the dose curve; as a rule, active = well fitted curve in the direction sought with a large enough effect; inconclusive = small, poorly fitted or top-dose-only effect, or another doubt; inactive = no such curve, though single readings can be large; an effect the other way counts as inactive or inconclusive. Unless noted, % is scaled to controls: 0 for no effect and ±100 for the full control effect.

SMILES | TDP1 cell noCPT | HT1080NT lethal | HT1080 IDH1KD tx | TDP1 cell CPT | IL-1B inflam inh
C[C@@]12C(=O)N(CC3CC3)CC(=O)N1[C@H](C1CC1)[C@@H]1C(=O)N(c3ccccc3)C(=O)[C@@H]12 | 5% | 8% | 14% | 5% | 19
CCOc1ccc(/C=C(\C#N)C(=O)NC2CC2)c(OCC)c1 | -29% | 7% | 0% | 3% | -54*
O=C1CSC(=S)N1Cc1ccccc1 | 21µM* | -3% | -8% | ? | -10
CCN(CC)S(=O)(=O)c1ccc(N2CCOCC2)c(NS(=O)(=O)c2ccc(Cl)s2)c1 | -20% | -3% | -1% | -21% | 17
CC1(C(=O)NS(=O)(=O)c2cccc(Cl)c2)CCN1C(=O)Cc1ccsc1 (stereo not drawn) | -5% | 5% | 6% | 6% | 24
CCCCn1c(=N)n(CCOc2ccc(C)cc2)c2ccccc21 | 5.8µM* | ? | ? | 4.6µM* | nt
Cc1ccc2cc(CNCc3cccc4ccccc34)c(N3CCC(O)CC3)nc2c1 | -29% | nt | nt | -2%[9.04 µM] | nt
COCCNC(=O)C(c1ccc(F)cc1)N(C(=O)CCC(=O)Nc1ccccn1)c1ccc(C)cc1 (stereo not drawn) | -20% | 1% | 0% | -14% | 17
COc1ccc(-c2nnc(SCc3cc(=O)c4cc(C)cc(C)c4[nH]3)n2C)cc1 | 18µM* | nt | nt | 23µM* | nt
O=C(/C=C/c1ccc(N2CCCCC2)c([N+](=O)[O-])c1)c1ccc(S(=O)(=O)N2CCCC2)cc1 | 9.2µM* | 7% | 3% | 9.2µM* | 6
O=C(c1ccccc1)N(Cc1ccco1)Cc1cccs1 | 13µM* | nt | nt | ? | nt
COc1ccccc1NC(=O)C(C)OC(=O)CCSc1ccc(F)cc1 (stereo not drawn) | -22% | 4% | 4% | -19% | 6
CSc1nnc(NC(=O)c2nc(S(=O)(=O)Cc3cccc(C)c3)ncc2Cl)s1 | 8.2µM* | ? | 21µM* | 8.2µM* | -102*
COc1ccc(/C=C2\SC(=O)N(CCC(=O)N3CCN(C)CC3)C2=O)cc1 | ? | 30% | 8% | -26% | 0
Cc1ccc(C2=N/C(=C\c3cccc(F)c3)C(=O)O2)cc1 | 7% | 12% | 14% | -20% | 5
Cc1ccc2c(c1)/C(=C/c1ccco1)C(=O)N2 | ? | -19% | -17% | 6% | -20
COc1cc(/C=N/NC(=O)Cn2nc([N+](=O)[O-])cc2C)cc(Br)c1OCc1ccccc1 | ? | ? | ? | 26µM* | -9
Cc1ccc(-c2noc(CCC(=O)NCCCN3CCN(c4ccc(F)cc4)CC3)n2)cc1 | 7.3µM* | 23µM* | -12%[9.24 µM] | 6.5µM* | -68*
CC(Oc1cccc(Cl)c1)C(=O)Nc1ccc(N2CCOCC2)cc1N1CCOCC1 (stereo not drawn) | 13µM* | -26% | -2% | ? | -24
Cc1ccnc(NS(=O)(=O)c2ccc(NC(=O)c3cccc(Cl)c3)cc2)n1 | 1% | -1% | -2% | -21% | 21
CCCC(=O)O[C@@H]1C[C@@H](C)N(C(=O)c2ccccc2)c2ccc(C)cc21 | 21µM* | -10% | -15% | 21µM* | -3
Cc1cc(NCCCCO)n2c(nc3ccccc32)c1C#N | -20% | -21% | ? | -22% | -24
CCCN1CCN(c2ncnc3sc(C(=O)Nc4ccc(OC(F)(F)F)cc4)c(C)c23)CC1 | 21µM* | nt | nt | ? | nt
Clc1ccc(CN2CCN(c3ccccc3)CC2)cn1 | 10% | 10% | 2% | 5% | 10
Cn1c(/C(C#N)=C/c2cccc(O)c2)nc2ccccc21 | ? | -8% | -19% | 21µM* | -62*
SMILES | TDP1 cell noCPT | HT1080NT lethal | HT1080 IDH1KD tx | TDP1 cell CPT | IL-1B inflam inh
Cc1ccc(-c2ccnc(-n3ncc(C(=O)N(C)CC4CCCN(C)C4)c3C)n2)o1 (stereo not drawn) | -5% | nt | nt | 29% | nt
COc1ccc(-c2cc(C(=O)N3CCCCCC3)c3cc(C)ccc3n2)cc1 | ? | 0% | -28% | ? | -3
N#CCC(=O)NNc1c([N+](=O)[O-])cc(C(F)(F)F)cc1[N+](=O)[O-] | ? | -27% | -23% | ? | -25
C=CCOc1ccc(C(=O)Nc2ccccc2C(=O)NCc2cccnc2)cc1 | 8.2µM* | 21µM* | 23µM* | 6.5µM* | -26
CC1CC(C)CN(C(=O)Cn2ncc3c([nH]c4ccccc43)c2=O)C1 (stereo not drawn) | ? | 3% | -15% | ? | 27
CCOc1ccc(CCNC(=O)Cn2c(C)c3cnn(-c4ccccc4)c(=O)c3c2C)cc1 | -10% | nt | nt | -14% | nt
Cc1ccc(CS(=O)(=O)c2ncc(Cl)c(C(=O)Nc3nnc(C(C)C)s3)n2)cc1 | 12µM* | 21µM* | 9.2µM* | 5.8µM*! | -101*
CCOc1cc(/C=N/NC(=O)c2ccc3c(c2)OCCO3)cc(Br)c1O | -2% | 3% | 3% | 1% | -14
NC(=O)c1ccc[n+](CC(=O)Nc2ccccc2C(=O)O)c1 | -15% | 20% | 26% | -2% | -2
CCOC(=O)c1cnc(SC)nc1Oc1cccc(NS(=O)(=O)c2ccc(Cl)cc2)c1 | ? | 12% | 15% | ? | 43
O=[N+]([O-])c1ccccc1/C=N/Nc1nnc(-c2ccccc2)c(-c2ccccc2)n1 | 1.6µM* | 7% | 19% | 2.1µM* | 10
O=C(NC1CCCC1)c1ncn[nH]1 | 0% | -2% | -5% | -9% | 15
Cc1ccc(NC(=O)CSc2n[nH]c(-c3ccco3)n2)cc1 | -9% | 21% | 18% | 0% | 6
CC(C)(C)OC(=O)N1CCC(CC2CC(c3ccccc3)=NO2)(C(=O)O)CC1 (stereo not drawn) | -11% | 5% | 7% | -3% | 54
N#CC1(C(N)=O)OC12CCS(=O)(=O)c1ccccc12 (stereo not drawn) | -52% | 2% | 1% | -18% | 6
CCOc1cc(N2CCOCC2)c(OCC)cc1NS(=O)(=O)c1ccc2c(c1)CC(=O)N2 | -13% | 3% | 0% | -1% | 7
CC(C)Oc1ccc(CNC(=O)Cn2c(=O)oc3ccccc32)cc1 | 16µM* | 11% | -1% | ? | -4
CN1C(=O)N(CC(=O)Nc2cccc(S(=O)(=O)N(C)c3ccccc3)c2)C(=O)C12CCCCC2 | 21µM* | -3% | -1% | ? | -20
CCC1(C)NC(=O)N(CC(=O)N2N=C(c3ccccc3)CC2c2ccc(OC)cc2)C1=O (stereo not drawn) | -9% | -1% | -8% | 11% | -2
O=C(c1ccccc1)C(CCC(CN1CCOCC1)C(=O)c1ccccc1)CN1CCOCC1 (stereo not drawn) | 1.5µM* | 10µM* | 8.2µM* | 0.73µM* | -118*
COc1cc(/C=C(\C#N)c2nc3ccccc3n2C)cc(OC)c1OC | 12µM* | nt | nt | 29µM* | nt
NC(=S)N(c1ccccc1)c1ccccc1 | -6% | 8% | 10% | 6% | 23
C[C@]12CC[C@H](O)CC1=CCC1C2CC[C@@]2(C)C1CC[C@@H]2NC(=O)[C@@H](N)Cc1ccccc1 (stereo partly drawn) | 21µM* | -2% | -28% | ? | -96*
COc1ccc(C(C)=O)cc1Cn1c(C)c(C(=O)NCc2cccc(Cl)c2)sc1=O | 21µM* | -25% | -2% | ? | -24
Cc1cc(C)cc(-n2c(C)cc(/C=N/NC(=O)c3cccc([N+](=O)[O-])c3C)c2C)c1 | 26µM* | ? | ? | ? | -9
